Assay outcomes deposited in PubChem by several laboratories.
LANA DNA inh – blocks KSHV LANA C-terminal domain binding to DNA; MBP-C-LANA/FAM-LBS DNA binding, fluorescence polarization; inhibition, % at 9 µM; hit rate 0.078% among 340,000; AID 504423;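 active = highest replicate inhibition at or above 60% at 9 µM, even if other replicates fall short; inactive = all replicates below 60% inhibition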;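 note: 0% = neutral control wells and 100% = 4 µM acridine orange control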
CRFBP-R2 block – CRF-BP/CRF-R2 complex antagonism. hit rate 0.59% among 350,000. inhibition, % at 11.8 µM. AID 588475. HEK293 CRF-R2/CRF-BP, CRF-induced calcium fluorescence;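 active = inhibition of the ligand-induced calcium signal above about 50% at the single tested concentration, limit read from the data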
Keap1-Nrf2 PPI – Keap1-Nrf2 (human) interaction inhibition | Q14145 | Keap1 Kelch-Nrf2 peptide fluorescence polarization, 1536-well | inhibition, % at 9.4 µM | hit rate 0.15% among 340,000; in the data active = inhibition above about 12%;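 note: human Keap1 Kelch domain with fluorescein labeled Nrf2 9mer peptide probe; 0% = neutral control wells and 100% = peptide positive control; higher means more block of Keap1 binding to Nrf2 peptide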
Target sequence (Q14145 whole entry, looked up, the tested form may be a part): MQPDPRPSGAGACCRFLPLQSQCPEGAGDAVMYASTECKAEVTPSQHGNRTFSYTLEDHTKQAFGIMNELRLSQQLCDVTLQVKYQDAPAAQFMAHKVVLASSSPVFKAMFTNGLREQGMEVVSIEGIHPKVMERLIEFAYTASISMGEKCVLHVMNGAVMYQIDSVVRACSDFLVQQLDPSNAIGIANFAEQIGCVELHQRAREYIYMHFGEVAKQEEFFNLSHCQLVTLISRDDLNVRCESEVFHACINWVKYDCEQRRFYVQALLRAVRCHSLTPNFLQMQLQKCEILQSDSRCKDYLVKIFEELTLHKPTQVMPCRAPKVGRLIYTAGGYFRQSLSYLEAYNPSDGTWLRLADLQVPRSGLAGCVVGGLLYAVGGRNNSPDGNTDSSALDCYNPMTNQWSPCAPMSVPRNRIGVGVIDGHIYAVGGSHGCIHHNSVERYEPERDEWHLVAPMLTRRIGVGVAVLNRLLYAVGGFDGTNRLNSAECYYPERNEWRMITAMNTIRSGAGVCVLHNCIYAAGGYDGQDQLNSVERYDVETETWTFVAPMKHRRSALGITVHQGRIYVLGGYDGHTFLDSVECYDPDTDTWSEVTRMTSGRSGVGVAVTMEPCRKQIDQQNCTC
RTF Ca sens inh – cardiac RTF calcium desensitization; IANBD-labeled cardiac RTF, Ca2+ fluorescence; inhibition, % at 7.15 µM; hit rate 0.12% among 340,000; AID 493244;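 active = inhibition above the mean inhibition of all tested compounds plus 3 SD, cut at about 17% in these data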;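 note: assay run at fixed EC70 calcium of 1.6 mM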
cardiac RTF act – cardiac RTF calcium sensitization; IANBD-labeled TnC RTF fluorescence at EC20 calcium; 0% EC20 calcium, 100% full calcium; activation, % at 7.2 µM; hit rate 0.24% among 340,000;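 active = activation above the mean over all tested compounds plus 3 SD, cut at about 30% in these data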;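 note: rise in fluorescence read as greater calcium sensitivity of cardiac thin filaments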
CRFBP-R2 agonist – agonists of human CRF-binding protein/CRF-R2 receptor complex | HEK293 CRF-R2/CRF-BP, calcium dye fluorescence (FLIPR); percent of saturating CRF peptide response | activation, % at 13.2 µM | hit rate 0.46% among 350,000 | AID 588473;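 active = activation of at least 50%, plus an integration ratio under a set limit after plate pattern correction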;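 note: plate controls were neutral control wells without compound for no effect and CRF at EC100 for full effect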
* marks the source's active call; other numbers are inactive results. The list is not random: actives were taken first. Their share in the collection is about 1.3%.

SMILES	LANA DNA inh	CRFBP-R2 block	Keap1-Nrf2 PPI	RTF Ca sens inh	cardiac RTF act	CRFBP-R2 agonist
CC1=CC(=C(C#N)c2nc3ccccc3s2)C=C(C)N1CC1CCCO1 (centres undefined)	4	-26	-1	3	7	64*
COc1ccc(OCc2cccc(C(=O)Nn3cc([N+](=O)[O-])cn3)c2)cc1	0	53*	0	7	2	13
O=C(O)C(c1ccccc1)N1C(=O)/C(=C\c2ccc(-c3ccc(Br)cc3)o2)SC1=S (centres undefined)	5	-57	-52	-65	63*	85*
CCOc1ccccc1N(CC(=O)N1CCOCC1)S(=O)(=O)c1ccc(SC)cc1	0	-28	-2	-5	-4	109*
Cc1cc(-c2ccc(N3CCOCC3)cc2)nc2ccccc12	3	-40	1	-5	6	58*
CCN(CC)Cc1c(O)ccc2c1O/C(=C\C=C\c1ccccc1)C2=O	14	-25	-84	-165	113*	41
Cc1ccc2oc(=O)c3cnn(CC(=O)NCCN(C)C)c3c2c1	-1	5	-2	1	-6	2
Cc1ccc(S(=O)(=O)/N=C(/Nc2ccc([N+](=O)[O-])cc2)c2ccccc2)cc1	0	-14	2	6	3	4
CC(C)CC(NC(=O)c1ccccc1)C(=O)N/N=C/c1ccco1 (centres undefined)	1	-128	-8	-3	1	178*
COc1ccc(S(=O)(=O)N2CCCCCC2)cc1C(=O)N(C)Cc1ccc(C(C)(C)C)cc1	0	78*	1	-5	3	2
COc1ccc(C(=O)NCCS(=O)(=O)N(C)C2CCCCC2)cc1	-2	51*	-2	4	4	37
CC1CCCN(CCCNC(=O)CN2C(=O)CSc3ccc(S(=O)(=O)N4CCOCC4)cc32)C1 (centres undefined)	1	89*	2	-3	-1	2
COc1cc(OC)cc(N(C(=O)CNC(=O)c2cccs2)C(C(=O)NCC2CCCO2)c2ccc(OC)c(OC)c2)c1 (centres undefined)	0	-68	2	-3	-3	53*
C=CCn1c(SCc2c(C)noc2C)nc2sc(C)c(C)c2c1=O	0	74*	-6	-1	8	-5
NS(=O)(=O)c1ccc(CCNC(=O)C(=O)NCC2OCCN2S(=O)(=O)c2cccs2)cc1 (centres undefined)	-1	17	-5	-4	8	0
COc1ccc(-c2nn(-c3ccccc3)cc2/C=C2/SC(=S)N(CCC(=O)O)C2=O)c(C)c1	3	52*	2	2	-10	-1
O=C(Cn1cc([N+](=O)[O-])cn1)NCc1ccc(-n2cccn2)cc1	-2	-4	0	5	-3	-2
COC(=O)CC1C(C(=O)OC)ON2OC(C(=O)OC)C(C(=O)OC)C12 (centres undefined)	-2	11	-3	2	-5	-1
CCCNC(=O)C1CCN(S(=O)(=O)c2c(C)noc2/C=C\c2ccc(OC)cc2)CC1	-1	9	2	-1	1	-5
COC(=O)c1sccc1NS(=O)(=O)c1ccccc1	-1	118*	-3	-8	-3	1
O=C(CCCCl)Oc1ccc2cc(-c3ccc4ccccc4n3)c(=O)oc2c1	1	-94	1	-15	2	106*
N#Cc1c(N)nc(SCc2ccccc2)c(C#N)c1-c1ccco1	-3	-24	-2	-8	4	1
Cc1ccc(OCCCC(=O)Nc2ccc(Br)cc2)cc1	0	5	0	-3	-3	0
O=C(c1ccccc1)c1nn(-c2ccc(Cl)cc2)cc1C(=O)c1cc2ccccc2oc1=O	1	101*	0	-4	-1	9
COc1cccc(C(=O)/C=C/Nc2ccc(S(=O)(=O)Nc3onc(C)c3C)cc2)c1	4	23	-2	6	-6	0
SMILES	LANA DNA inh	CRFBP-R2 block	Keap1-Nrf2 PPI	RTF Ca sens inh	cardiac RTF act	CRFBP-R2 agonist
CCS(=O)(=O)N1CCN(C2Cc3ccccc3C2)CC1	-3	-62	4	3	-3	0
COc1cc(CCc2ccccc2)c(C(=O)O)c(O)c1CC=C(C)C	1	61*	-3	-5	-2	1
CCCc1cc(=O)[nH]c(SCC(=O)N(CCC#N)c2ccc3c(c2)OCCO3)n1	-1	98*	3	-2	-3	-1
O=C(Nc1ccc(Cl)cc1)c1cc2nc(-c3ccco3)cc(C(F)(F)F)n2n1	5	-24	7	-1	-6	0
CC(=O)N1CCC2(CC1)C(C#N)=C(N)OC1=C2C(=O)CC(C)(C)C1	2	-1	-3	-1	-3	-1
CCN1C/C(=C/c2ccc(N3CCOCC3)cc2)C(=O)/C(=C/c2ccc(N3CCOCC3)cc2)C1	1	-126	-4	-22	27	114*
CC1(C)Cc2c(sc3[nH]c(=O)n(CC(=O)NCC4CCCO4)c(=O)c23)CO1 (centres undefined)	0	84*	-4	-6	6	1
NC(=S)Cc1ccccc1Cl	0	7	3	2	-5	-2
CS(=O)(=O)N(Cc1ccc(Cl)cc1)c1ccc(C(=O)N2CCN(c3ccccc3)CC2)cc1	-1	1	1	-2	2	0
CC1CN(c2ccc(NC(=S)Nc3ccc(N4CC(C)OC(C)C4)cc3)cc2)CC(C)O1 (centres undefined)	2	0	-1	-7	-8	0
O=C(c1cccs1)N1CCN(C(=O)c2cccs2)C1=S	-1	32	-7	2	6	-4
Cc1c(Cc2ccccc2)c(=O)n2c([nH]c3ccccc32)c1C#N	2	11	-5	4	-4	33
O=C(Nc1ccc(Br)cc1)c1cccc(S(=O)(=O)Nc2cnc3ccccc3c2)c1	0	-28	-2	9	2	0
Fc1ccc(C(c2nnnn2CCc2ccccc2)N2CCCc3ccccc32)cc1 (centres undefined)	0	3	-6	5	-8	1
Cc1cc(=O)n(CC(=O)Nc2cc(Cl)ccc2C)c(C(C)C)n1	0	4	-5	-14	-2	1
CC(=O)C1=C(c2cccc([N+](=O)[O-])c2)N(C(C)=O)n2c(C)nnc2S1	1	54*	1	1	-7	-1
O=C(Nc1ccc2c(c1)OCO2)OCc1ccccc1	-1	17	-5	-8	-3	-3
CCOC(=O)c1c(-c2ccccc2)csc1NC(=O)/C(C#N)=C/c1ccc(O)c(OC)c1	1	-216	-1	-56	47*	198*
Cc1c2cnn(CC(=O)NCCCN3CCCCC3C)c(=O)c2c(C)n1Cc1ccccc1 (centres undefined)	2	25	-6	-4	2	0
O=C(Cc1cccs1)N1CCN(S(=O)(=O)c2cc(Cl)ccc2Cl)CC1	-1	9	-2	-3	51*	0
COc1ccc(N=C2SC(CC(=O)Nc3ccccc3)C(=O)N2Cc2ccccn2)cc1 (centres undefined)	-1	-15	2	-1	-2	0
